Bead autofluor: flagged as autofluorescent in microsphere protease counterscreen. compound autofluorescence counterscreen, microsphere flow cytometry; stronger effect = higher value. fluorescence intensity (concentration not given with the values). 360,000 tested, 3.1% active; in the data active = fluorescence intensity above about 16000; inconclusive = no clear call, values can overlap the other calls
BoNT-F LC inh: BoNT/F light chain protease inhibitors, primary screen, biochemical, flow cytometry, MLPCN library; Multiplex microsphere protease cleavage assay; 360,000 tested, 0.22% active; inhibition, % at 10 µM; in the data active = inhibition above about 35%, passing the limit was not always enough; inconclusive = no clear call, values can overlap the other calls; also: plate controls were buffer without enzyme for full effect and enzyme alone for no effect
BoNT A protease: BoNT/A light chain protease inhibitors, primary screen, biochemical, flow cytometry, MLPCN library | Botulinum neurotoxin type A light chain protease (Clostridium botulinum A str. ATCC 3502) | multiplex microsphere protease substrate cleavage | 360,000 tested, 0.17% active | inhibition, % at 10 µM; also: plate controls were buffer without enzyme for full effect and enzyme alone for no effect
Anthrax LF prot: Bacillus anthracis LF protease inhibitors, primary screen, biochemical, multiplex microsphere, MLPCN library. Lethal factor (Bacillus anthracis), P15917. multiplex microsphere protease cleavage assay. inhibition, % at 10 µM. 360,000 tested, 0.12% active. AID 588501, 2011; also: plate controls were buffer without enzyme for full effect and enzyme alone for no effect
Target sequence (P15917 whole entry, looked up): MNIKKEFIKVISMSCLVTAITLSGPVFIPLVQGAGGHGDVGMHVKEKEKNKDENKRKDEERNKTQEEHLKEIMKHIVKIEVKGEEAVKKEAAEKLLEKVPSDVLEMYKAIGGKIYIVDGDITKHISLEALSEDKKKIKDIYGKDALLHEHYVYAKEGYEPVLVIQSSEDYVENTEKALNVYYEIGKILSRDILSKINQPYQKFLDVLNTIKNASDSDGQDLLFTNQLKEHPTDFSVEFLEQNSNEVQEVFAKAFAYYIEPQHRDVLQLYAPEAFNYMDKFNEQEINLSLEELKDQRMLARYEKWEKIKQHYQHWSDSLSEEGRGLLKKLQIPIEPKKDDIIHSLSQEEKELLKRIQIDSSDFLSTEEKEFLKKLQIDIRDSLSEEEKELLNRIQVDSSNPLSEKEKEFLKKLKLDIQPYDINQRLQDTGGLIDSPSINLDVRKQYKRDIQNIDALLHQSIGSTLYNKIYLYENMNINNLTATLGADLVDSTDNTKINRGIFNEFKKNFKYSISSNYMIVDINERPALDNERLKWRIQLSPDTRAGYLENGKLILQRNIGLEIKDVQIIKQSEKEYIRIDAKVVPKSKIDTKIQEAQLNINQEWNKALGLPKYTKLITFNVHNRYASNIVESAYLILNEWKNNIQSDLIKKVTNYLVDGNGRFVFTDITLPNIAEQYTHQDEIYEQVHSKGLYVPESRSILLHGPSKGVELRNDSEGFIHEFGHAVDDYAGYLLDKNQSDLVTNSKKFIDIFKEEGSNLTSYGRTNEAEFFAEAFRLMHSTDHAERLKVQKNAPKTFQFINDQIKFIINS
Active calls of the source: *; u = inconclusive. The list is not random: actives were taken first. Their share in the collection is about 3.5%. Rule as the data show it, unless noted: active = inhibition above about 30%; inconclusive = no clear call, values can overlap the other calls; inactive = below that.

SMILES	Bead autofluor	BoNT-F LC inh	BoNT A protease	Anthrax LF prot
COc1ccc(-c2nc(C#N)c(N3CCN(c4ccccc4)CC3)o2)cc1	5922	-13.2	-0.6	-12.9
Cc1nn(-c2ccccc2)c(C)c1C(=O)OCC(=O)NC12CC3CC(CC(C3)C1)C2	22484*	1.8	2.1	-0.6
CCc1ccc(C(C)NC(=O)Cn2cnc3c(=O)n(C)c(=O)n(C)c32)cc1 (centres undefined)	16189*	0.4	0.5	-0.8
Cc1cc(S(=O)(=O)NCC(C)C)ccc1OCC(=O)NCc1ccccn1	21787*	-4.5	-2.7	-2.0
CCN(CC)c1ccc(NC(=O)COC(=O)c2cccs2)cc1	22712*	-0.2	-0.1	-2.7
CC1(C)Cc2nc3oc4c(=O)n(CC(=O)Nc5ccccc5)cnc4c3cc2CO1	2473	-3.9	0.2	1.4
CO/N=C/NC(=O)c1cn(-c2ccc(F)cc2)c(=O)c2ccccc12	16209*	-2.4	-1.2	-4.5
O=C(CCc1nc(-c2ccccc2)no1)NCc1ccco1	4955	-11.3	0.8	-4.6
FC(F)(F)c1cc(C(F)(F)F)c2ccc(N3CCN(c4ncccn4)CC3)nc2n1	23511*	-4.4	-4.2	-6.0
O=C(c1ccccc1)N1CCCC(C(=O)N2CCCCCC2)C1 (centres undefined)	24585*	-5.7	-2.6	-2.7
Cc1ccc(SCCSc2nc(C)cc(=O)[nH]2)cc1	4311	-34.3	-1.1	3.9
O=S(=O)(Nc1ccc(C(F)(F)F)cn1)c1ccccc1	4062	2.0	-0.6	-1.1
O=C(Nc1nnc(SCc2ccccc2)s1)c1cccs1	2670	-0.5	-0.1	-2.2
COCC(=O)Nc1nc(-c2ccc(-c3ccccc3)cc2)cs1	3396	-4.1	2.8	-7.3
O=C(CSc1nnnn1C1CCCCC1)N1c2ccccc2Sc2ccccc21	19588*	5.0	u	-1.3
C/C(=N\OC(=O)c1ccc(F)cc1)c1nccs1	23617*	-1.6	0.2	-3.9
COc1ccc(OC)c(S(=O)(=O)N2CCC(C(=O)NCc3ccc4c(c3)OCO4)CC2)c1	5500	5.2	-0.6	4.0
O=C(Nc1ccc2c(c1)oc1ccccc12)c1ccncc1	16791*	-3.5	-1.0	-2.8
CCOC(=O)c1ccc(NC(=O)Cn2nnc(-c3ccccc3)n2)cc1	3822	u	-0.9	-5.8
O=C1c2cccc3c([N+](=O)[O-])ccc(c23)C(=O)N1c1ccccn1	2295	12.4	2.2	2.3
COC(=O)c1ccc(N2CCCCC2)c(N)c1	4217	-4.7	0.2	-3.6
COc1ccc(Cl)cc1NC(=O)c1cccc(-n2cnnn2)c1	5961	2.4	2.3	1.9
O=c1[nH]c2ccc(S(=O)(=O)Nc3ccccc3O)cc2[nH]1	3478	-0.8	2.3	15.4
Cc1cc(/C=N/n2cnnc2)c(C)n1-c1ccc(OCc2ccccc2F)cc1	11396	-18.3	-2.4	-6.8
COC(=O)[C@H](Cc1ccccc1)NC(=O)N1CCCCC1C (some centres undefined)	10036	-4.3	-0.2	-1.4
SMILES	Bead autofluor	BoNT-F LC inh	BoNT A protease	Anthrax LF prot
COC(=O)c1ccccc1NC(=O)Nc1cc(C)cc(C)n1	21356*	5.6	4.0	-1.3
O=C(Nc1cccc2ncccc12)c1ccc(-c2ccc(Br)cc2)o1	20512*	7.4	6.0	-20.4
Cc1ccnc(NC2(C(F)(F)F)N=C(c3ccccc3)NC2=O)c1 (centres undefined)	19679*	4.6	2.6	-3.3
C[C@@H]1C(=O)OC[C@H]1NC(=O)OCc1ccccc1	3425	-10.3	-1.0	-6.4
CCOC(=O)c1sc(N)c(C#N)c1COC(=O)CNC(=O)c1cc(OC)c(OC)c(OC)c1	16372*	-4.8	0.0	-5.2
Cc1cc(C)nc(NS(=O)(=O)c2ccc(NC(=O)COc3ccccc3F)cc2)n1	9220	-9.1	-0.2	-7.4
Cc1ccc2nc(/C(C#N)=C\c3cc(C)n(-c4cccc([N+](=O)[O-])c4)c3C)[nH]c2c1	16239*	-4.8	u	-3.2
COc1cc(C(=S)N2CCCCC2)ccc1O	7223	-7.6	-0.4	-4.3
COCCCN1C(=O)c2ccc(C(=O)O)cc2C1=O	21024*	7.1	5.7	-3.2
COc1ccc(NC(=O)N(Cc2ccc3c(c2)OCO3)C2CC(=O)N(c3ccc(OC)cc3)C2=O)cc1 (centres undefined)	8367	-4.1	-2.1	-7.5
Cc1cc(S(=O)(=O)Nc2cccnc2)c(C)s1	4703	-4.6	-0.6	0.1
O=C(c1cccn2c(=O)c3cc(Cl)ccc3nc12)N1CCC2(CC1)OCCO2	7986	-9.2	-0.1	-2.3
Cn1c(SCC(=O)N/N=C/C=C/c2ccccc2[N+](=O)[O-])nc2ccccc21	2441	-2.8	-0.8	-0.7
CC(C(=O)NC1CCCC1)N1C(=O)c2cccc3cccc1c23 (centres undefined)	u	-11.1	-3.4	-0.1
CCOC(=O)COc1ccccc1-c1ccno1	21115*	-7.5	u	-3.3
Cn1c(NCCCN2CCOCC2)nc2c1c(=O)n(Cc1ccc(Cl)cc1Cl)c(=O)n2C	21423*	0.5	1.7	-8.2
C[C@H]1CN([C@@H](C)CO)C(=O)CCCn2cc(nn2)CO[C@@H]1CN(C)C(=O)Nc1ccc(N2CCCCC2)cc1	2931	-0.2	0.0	-3.9
CCOC(=O)c1ccccc1NC(=O)COC(=O)CSCC(=O)Nc1cc(C)on1	6214	-0.4	-2.9	2.8
C[C@@H](NC(=O)Cn1ccc(N)nc1=O)c1cccc2ccccc12	3052	-8.5	-0.1	-4.0
CSc1nnc(-c2nnc(SC)n2-c2ccccc2)n1-c1ccccc1	16237*	0.0	0.0	-1.2
CC1Oc2ccccc2C=C1/C=N/Nc1ccc(C(=O)O)cc1 (centres undefined)	3902	-3.6	0.9	-0.6
COC(=O)c1cc(OC)c(OC)cc1NC(=O)c1ccco1	3074	-1.6	0.6	-0.4
O=C(CCn1c(=O)c2sccc2n(CC(=O)NCc2ccco2)c1=O)NCc1ccccc1	24369*	-8.8	-4.2	-4.2
CC(NS(C)(=O)=O)C(c1cccs1)N1CCN(c2ccc(F)cc2)CC1 (centres undefined)	9747	1.5	0.9	-0.2
CN(C)S(=O)(=O)c1cccc(C(=O)NCCNC(=O)c2cccc(S(=O)(=O)N(C)C)c2)c1	4081	u	-4.2	8.4
SMILES	Bead autofluor	BoNT-F LC inh	BoNT A protease	Anthrax LF prot
O=C(NCc1nc2ccccc2[nH]1)c1cccc(S(=O)(=O)N2CCCC2)c1	4484	25.4	-0.3	0.8
CC(C)NC(=O)N(C)C[C@H]1Oc2ccc(NS(=O)(=O)c3ccccc3)cc2C(=O)N([C@H](C)CO)C[C@@H]1C	4183	-4.1	-0.6	6.1
CC(Oc1ccc(Cl)cc1Cl)c1ccnc(N)n1 (centres undefined)	4565	-3.3	0.0	-7.1
COc1cc(NC(=O)C2CCCO2)c(C(=O)O)cc1OC (centres undefined)	21130*	-5.0	-0.9	2.3
CCn1c(CC(=O)Nc2ccccc2)nnc1SCC(=O)Nc1ccccc1C(=O)OC	8539	-6.3	0.2	-10.5
Cc1ccc2c(c1)N(CC(=O)N(Cc1ccc3c(c1)OCO3)CC1CCCO1)C(=O)C(C)O2 (centres undefined)	23947*	-3.4	-0.2	0.7
COc1ccc(NC(=O)N2CCN(S(C)(=O)=O)CC2)cc1OC	22966*	-2.1	-1.2	-1.1
CCN(C(=O)Cn1nnc(-c2ccccc2)n1)C1CCS(=O)(=O)C1 (centres undefined)	6192	4.9	-2.7	-7.0
Cc1ccc2sc3ccc(NC(=O)c4ccccc4Cl)cc3c(=O)c2c1	22506*	4.0	8.0	11.3

Assay outcomes: PubChem, NMMLSC
